According to the supplement of paper PMC4466140:

B1: unnamed (peptide)
chain: QFDLKMPSKPIHNLK
B2: unnamed (peptide)
chain: TPTSGPPLLPPRNTM

What follows are binders tested against AgAbp1 (assay: SPOT peptide array binding signal intensity (averaged, normalized) (arbitrary units (background-subtracted, floor 0; scale differs between SH3 domains)); higher = stronger binding of the SH3 domain to the peptide).
In short: (§1)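 GST-fused SH3 domains, from four yeast species, were produced in E. coli BL21(DE3) and captured on glutathione Sepharose. Membranes of cellulose carrying synthetic 15-mer peptides, in which cysteines had been replaced by serines, were exposed to each domain at 10 μg/ml overnight at 4°C in TBS-based blocking buffer. After anti-GST antibody, an HRP anti-mouse secondary and luminol, spots were imaged and quantified using Genespotter. Binding signal is normalized and background-subtracted spot intensity, averaged over replicates, in arbitrary units that differ between domains.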

Binder	SPOT peptide array binding signal intensity
B1	≤ 0
B2	≤ 0

What follows are binders tested against AgBbc1 in the same assay as above.
In short: as §1

Binder	SPOT peptide array binding signal intensity
B1	0.5
B2	128

What follows are binders tested against AgBem1-D1 in the same assay as above.
In short: as §1

Binder	SPOT peptide array binding signal intensity
B1	103
B2	≤ 0

Each binder was assayed against AgBzz1-D1 in the same assay as above.
In short: as §1

Binder	SPOT peptide array binding signal intensity
B1	3.5
B2	15

Each binder was assayed against AgBzz1-D2 in the same assay as above.
In short: as §1

Binder	SPOT peptide array binding signal intensity
B1	≤ 0
B2	≤ 0

Each binder was assayed against AgCyk3 in the same assay as above.
In short: as §1

Binder	SPOT peptide array binding signal intensity
B1	≤ 0
B2	6

Each binder was assayed against AgFus1 in the same assay as above.
In short: as §1

Binder	SPOT peptide array binding signal intensity
B1	48.5
B2	≤ 0

What follows are binders tested against AgHof1 in the same assay as above.
In short: as §1

Binder	SPOT peptide array binding signal intensity
B1	≤ 0
B2	21.2

The binders below were run against AgHse1 in the same assay as above.
In short: as §1

Binder	SPOT peptide array binding signal intensity
B1	85.5
B2	65.5

These binders were tested against AgLsb1 in the same assay as above.
In short: as §1

Binder	SPOT peptide array binding signal intensity
B1	≤ 0
B2	778

These binders were tested against AgLsb4 in the same assay as above.
In short: as §1

Binder	SPOT peptide array binding signal intensity
B1	3.5
B2	5100

Each binder was assayed against AgMyo5 in the same assay as above.
In short: as §1

Binder	SPOT peptide array binding signal intensity
B1	≤ 0
B2	124

The binders below were run against AgNbp2 in the same assay as above.
In short: as §1

Binder	SPOT peptide array binding signal intensity
B1	63.5
B2	≤ 0

The binders below were run against AgRvs167 in the same assay as above.
In short: as §1

Binder	SPOT peptide array binding signal intensity
B1	0.333
B2	801

These binders were tested against AgSho1 in the same assay as above.
In short: as §1

Binder	SPOT peptide array binding signal intensity
B1	57
B2	≤ 0

What follows are binders tested against AgSla1-D1-D2 in the same assay as above.
In short: as §1

Binder	SPOT peptide array binding signal intensity
B1	≤ 0
B2	≤ 0

What follows are binders tested against AgSla1-D3 in the same assay as above.
In short: as §1

Binder	SPOT peptide array binding signal intensity
B1	≤ 0
B2	0.5

The binders below were run against CaAbp1-D1 in the same assay as above.
In short: as §1

Binder	SPOT peptide array binding signal intensity
B1	≤ 0
B2	≤ 0

The binders below were run against CaAbp1-D2 in the same assay as above.
In short: as §1

Binder	SPOT peptide array binding signal intensity
B1	≤ 0
B2	≤ 0

What follows are binders tested against CaBbc1 in the same assay as above.
In short: as §1

Binder	SPOT peptide array binding signal intensity
B1	9.5
B2	153

Each binder was assayed against CaBem1-D1 in the same assay as above.
In short: as §1

Binder	SPOT peptide array binding signal intensity
B1	25
B2	0.5

The binders below were run against CaBzz1-D1 in the same assay as above.
In short: as §1

Binder	SPOT peptide array binding signal intensity
B1	≤ 0
B2	91

These binders were tested against CaBzz1-D2 in the same assay as above.
In short: as §1

Binder	SPOT peptide array binding signal intensity
B1	8
B2	33.5

What follows are binders tested against CaCyk3 in the same assay as above.
In short: as §1

Binder	SPOT peptide array binding signal intensity
B1	1.5
B2	1

The binders below were run against CaFus1 in the same assay as above.
In short: as §1

Binder	SPOT peptide array binding signal intensity
B1	446
B2	25

The binders below were run against CaHof1 in the same assay as above.
In short: as §1

Binder	SPOT peptide array binding signal intensity
B1	≤ 0
B2	4.75

The binders below were run against CaHse1 in the same assay as above.
In short: as §1

Binder	SPOT peptide array binding signal intensity
B1	49.8
B2	100

These binders were tested against CaLsb1 in the same assay as above.
In short: as §1

Binder	SPOT peptide array binding signal intensity
B1	≤ 0
B2	5.5

Each binder was assayed against CaLsb4 in the same assay as above.
In short: as §1

Binder	SPOT peptide array binding signal intensity
B1	142
B2	5320

These binders were tested against CaMyo5 in the same assay as above.
In short: as §1

Binder	SPOT peptide array binding signal intensity
B1	8
B2	36.8

Each binder was assayed against CaNbp2 in the same assay as above.
In short: as §1

Binder	SPOT peptide array binding signal intensity
B1	202

What follows are binders tested against CaRvs167 in the same assay as above.
In short: as §1

Binder	SPOT peptide array binding signal intensity
B1	1.67

What follows are binders tested against CaRvs167-3 in the same assay as above.
In short: as §1

Binder	SPOT peptide array binding signal intensity
B1	≤ 0

The binders below were run against CaSho1 in the same assay as above.
In short: as §1

Binder	SPOT peptide array binding signal intensity
B1	376

Each binder was assayed against CaSla1-D1-D2 in the same assay as above.
In short: as §1

Binder	SPOT peptide array binding signal intensity
B1	68

The binders below were run against CaSla1-D3 in the same assay as above.
In short: as §1

Binder	SPOT peptide array binding signal intensity
B1	77

These binders were tested against ScAbp1 in the same assay as above.
In short: as §1

Binder	SPOT peptide array binding signal intensity
B1	≤ 0

Each binder was assayed against ScBbc1 in the same assay as above.
In short: as §1

Binder	SPOT peptide array binding signal intensity
B1	0.25

Each binder was assayed against ScBem1-D1 in the same assay as above.
In short: as §1

Binder	SPOT peptide array binding signal intensity
B1	≤ 0

Each binder was assayed against ScBzz1-D1 in the same assay as above.
In short: as §1

Binder	SPOT peptide array binding signal intensity
B1	≤ 0

These binders were tested against ScBzz1-D2 in the same assay as above.
In short: as §1

Binder	SPOT peptide array binding signal intensity
B1	3.5

The binders below were run against ScCyk3 in the same assay as above.
In short: as §1

Binder	SPOT peptide array binding signal intensity
B1	≤ 0

The binders below were run against ScFus1 in the same assay as above.
In short: as §1

Binder	SPOT peptide array binding signal intensity
B1	70

What follows are binders tested against ScHof1 in the same assay as above.
In short: as §1

Binder	SPOT peptide array binding signal intensity
B1	0.5

The binders below were run against ScHse1 in the same assay as above.
In short: as §1

Binder	SPOT peptide array binding signal intensity
B1	57

These binders were tested against ScLsb1 in the same assay as above.
In short: as §1

Binder	SPOT peptide array binding signal intensity
B1	9

What follows are binders tested against ScLsb2 in the same assay as above.
In short: as §1

Binder	SPOT peptide array binding signal intensity
B1	1

These binders were tested against ScLsb3 in the same assay as above.
In short: as §1

Binder	SPOT peptide array binding signal intensity
B1	74

The binders below were run against ScLsb4 in the same assay as above.
In short: as §1

Binder	SPOT peptide array binding signal intensity
B1	21

Each binder was assayed against ScMyo3 in the same assay as above.
In short: as §1

Binder	SPOT peptide array binding signal intensity
B1	≤ 0

What follows are binders tested against ScMyo5 in the same assay as above.
In short: as §1

Binder	SPOT peptide array binding signal intensity
B1	≤ 0

What follows are binders tested against ScNbp2 in the same assay as above.
In short: as §1

Binder	SPOT peptide array binding signal intensity
B1	79.5

What follows are binders tested against ScPex13 in the same assay as above.
In short: as §1

Binder	SPOT peptide array binding signal intensity
B1	23.8

These binders were tested against ScRvs167 in the same assay as above.
In short: as §1

Binder	SPOT peptide array binding signal intensity
B1	2.83

Each binder was assayed against ScSho1 in the same assay as above.
In short: as §1

Binder	SPOT peptide array binding signal intensity
B1	198

These binders were tested against ScSla1-D1-D2 in the same assay as above.
In short: as §1

Binder	SPOT peptide array binding signal intensity
B1	59

Each binder was assayed against ScSla1-D3 in the same assay as above.
In short: as §1

Binder	SPOT peptide array binding signal intensity
B1	150

These binders were tested against SpAbp1-D1 in the same assay as above.
In short: as §1

Binder	SPOT peptide array binding signal intensity
B1	0.5

The binders below were run against SpBbc1 in the same assay as above.
In short: as §1

Binder	SPOT peptide array binding signal intensity
B1	1.5

These binders were tested against SpBzz1-D1 in the same assay as above.
In short: as §1

Binder	SPOT peptide array binding signal intensity
B1	104

The binders below were run against SpBzz1-D2 in the same assay as above.
In short: as §1

Binder	SPOT peptide array binding signal intensity
B1	≤ 0

What follows are binders tested against SpCyk3 in the same assay as above.
In short: as §1

Binder	SPOT peptide array binding signal intensity
B1	≤ 0

These binders were tested against SpHof1 in the same assay as above.
In short: as §1

Binder	SPOT peptide array binding signal intensity
B1	9

These binders were tested against SpHof1-2 in the same assay as above.
In short: as §1

Binder	SPOT peptide array binding signal intensity
B1	11.8

Each binder was assayed against SpHof1-3 in the same assay as above.
In short: as §1

Binder	SPOT peptide array binding signal intensity
B1	≤ 0

These binders were tested against SpHse1 in the same assay as above.
In short: as §1

Binder	SPOT peptide array binding signal intensity
B1	136

What follows are binders tested against SpLsb1 in the same assay as above.
In short: as §1

Binder	SPOT peptide array binding signal intensity
B1	≤ 0

These binders were tested against SpLsb4 in the same assay as above.
In short: as §1

Binder	SPOT peptide array binding signal intensity
B1	318

What follows are binders tested against SpMyo1 in the same assay as above.
In short: as §1

Binder	SPOT peptide array binding signal intensity
B1	≤ 0

These binders were tested against SpNbp2 in the same assay as above.
In short: as §1

Binder	SPOT peptide array binding signal intensity
B1	74.5

Each binder was assayed against SpPex13 in the same assay as above.
In short: as §1

Binder	SPOT peptide array binding signal intensity
B1	1

These binders were tested against SpRvs167 in the same assay as above.
In short: as §1

Binder	SPOT peptide array binding signal intensity
B1	≤ 0

The binders below were run against SpSla1-D1-D2 in the same assay as above.
In short: as §1

Binder	SPOT peptide array binding signal intensity
B1	5

These binders were tested against SpSla1-D3 in the same assay as above.
In short: as §1

Binder	SPOT peptide array binding signal intensity
B1	30
